Experimental data from PubChem BioAssay (NCI).
About 79,000 compounds went through this panel and 15% of them were active in at least one assay; those are over-represented in the sample as a whole. Active and inactive are the calls of the source. Rule as the data show it: active = growth inhibition above about 70%; inactive = the rest.

What was measured:
[1] = NCI Yeast Anticancer Drug Screen. Data for the rad52 strain (AID 147);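 also: 0% = growth of vehicle-treated control cultures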; conditions: S. cerevisiae rad52 mutant growth inhibition, hits give high values
How it was run: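 Screen used a yeast mutant impaired in DNA repair. After compound exposure, growth was measured. Values reflect inhibition compared with vehicle-treated cells.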

[2] = NCI Yeast Anticancer Drug Screen. Data for the wt1 strain (AID 149);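 also: 0% = growth of vehicle-treated wt1 cultures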; conditions: S. cerevisiae wt1 strain (SPY 50644) growth inhibition, hits give high values
How it was run: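 wt1 yeast, compound-treated; % growth inhibition vs vehicle control.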

[3] = NCI Yeast Anticancer Drug Screen. Data for the rad50EPP+ strain (AID 151);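 also: 0% = growth of vehicle-treated control cultures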; conditions: S. cerevisiae rad50 mutant strain, hits give high values
How it was run: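 Exposing the rad50EPP+ strain to each compound, growth was compared with vehicle-only cultures to give inhibition.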

[4] = NCI Yeast Anticancer Drug Screen. Data for the mgt1 strain (AID 153); conditions: S. cerevisiae mgt1 mutant growth inhibition, hits give high values
How it was run: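 Genetically defined yeast (mgt1) treated with compound; inhibition of growth expressed against vehicle-treated controls.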

[5] = NCI Yeast Anticancer Drug Screen. Data for the rad50 strain (AID 155);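 also: 0% = growth of vehicle-only cultures of the same strain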; conditions: S. cerevisiae rad50 strain growth inhibition, hits give high values
How it was run: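 Genetically altered yeast (DNA repair pathway); compound treatment; growth inhibition vs vehicle ctrl.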

[6] = NCI Yeast Anticancer Drug Screen. Data for the mec2-1 strain (AID 157); conditions: S. cerevisiae mec2-1 strain, hits give high values
How it was run: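 Readout is yeast growth inhibition, normalised to vehicle-treated controls, in the mec2-1 strain exposed to compound.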

[7] = NCI Yeast Anticancer Drug Screen. Data for the rad14 strain (AID 159);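 also: 0% = growth of vehicle-treated control cultures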; conditions: S. cerevisiae rad14 strain growth inhibition, hits give high values
How it was run: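 Test compounds were applied to a repair-deficient yeast strain. Its growth was then compared with that of cultures given vehicle alone, and inhibition was expressed relative to those controls.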

[8] = NCI Yeast Anticancer Drug Screen. Data for the sgs1 mgt1 strain (AID 161);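 also: 0% = growth of cultures given vehicle only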; conditions: S. cerevisiae sgs1 mgt1 strain, hits give high values
How it was run: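 Percent growth inhibition was derived by comparing compound-exposed mutant yeast with vehicle-exposed cultures. The strain carries alterations in DNA damage repair.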

[9] = NCI Yeast Anticancer Drug Screen. Data for the CLN2oe strain (AID 163);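 also: 0% = growth of vehicle-only control cultures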; conditions: S. cerevisiae CLN2oe strain, hits give high values
How it was run: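 Values reflect how much compound exposure reduced yeast growth, referenced to vehicle-exposed cells. Assay organism is a strain with a defined genetic change affecting cell-cycle control.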

[10] = NCI Yeast Anticancer Drug Screen. Data for the cln2 rad14 strain (AID 165);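 also: 0% = growth equal to vehicle treated cultures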; conditions: S. cerevisiae cln2 rad14 strain, hits give high values
How it was run: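 Relative to vehicle controls, growth inhibition of compound-treated cln2 rad14 yeast was recorded.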

[11] = NCI Yeast Anticancer Drug Screen. Data for the bub3 strain (AID 167); conditions: S. cerevisiae bub3 mutant strain, hits give high values
How it was run: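 Yeast carrying a defined mutation is treated with each compound, and growth is compared with that of vehicle-exposed cells to give inhibition.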

[12] = NCI Yeast Anticancer Drug Screen. Data for the wt2 strain (AID 169);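 also: 0% = growth of vehicle-treated yeast cultures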; conditions: S. cerevisiae wt2 strain growth inhibition, hits give high values
How it was run: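 Values express reduction in yeast growth under compound treatment, referenced to vehicle-treated cells.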

[13] = NCI Yeast Anticancer Drug Screen. Data for the mlh1 strain (AID 171);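 also: 0% = growth of vehicle-treated control cultures of the same strain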; conditions: S. cerevisiae mlh1 strain growth inhibition, hits give high values
How it was run: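 Steps: expose the defined-mutant yeast strain to compound; expose a parallel culture to vehicle; measure growth; express compound effect as inhibition relative to the vehicle culture.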

[14] = NCI Yeast Anticancer Drug Screen. Data for the sgs1 strain (AID 173);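 also: 0% = growth of vehicle-only control cultures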; conditions: S. cerevisiae sgs1 mutant, hits give high values
How it was run: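 Treat defined-mutant yeast with compound; measure growth; calculate inhibition relative to vehicle-treated cells.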

[15] = NCI Yeast Anticancer Drug Screen. Data for the mlh1 rad18 strain (AID 175); conditions: S. cerevisiae mlh1 rad18 strain growth inhibition, hits give high values
How it was run: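 Test agents were incubated with a yeast strain of defined genotype (DNA damage repair defect). Inhibition of growth was derived by comparison with vehicle-exposed cultures.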

[16] = NCI Yeast Anticancer Drug Screen. Data for the rad18 strain (AID 177); conditions: S. cerevisiae rad18 mutant growth inhibition, hits give high values
How it was run: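 A genetically defined yeast mutant impaired in DNA damage repair was treated with test compounds, then its growth was measured against cultures receiving vehicle alone.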

[17] = at 5.0 µM (retest, dose inferred, filed as 0.5)
[18] = at 50.0 µM (retest, dose inferred, filed as 5.0)

Measured: growth inhibition

COc1cc([C@@H]2c3cc4c(cc3[C@@H](OC3OC5COC(C)OC5C(O)C3O)[C@H]3COC(=O)[C@H]23)OCO4)cc(OC)c1O (stereo partly specified)
active: [1]; at 100.0 µM 81% | [5]; at 100.0 µM 89%
inactive: [1]; at 1.2 µM 1% | [1]; at 3.7 µM 4% | [1]; at 11.0 µM 20% | [1]; at 33.0 µM 51% | [2]; at 1.2 µM -1% | [2]; at 3.7 µM -2% | [2]; at 11.0 µM -2% | [2]; at 33.0 µM -1% | [2]; at 100.0 µM -13% | [3]; at 1.2 µM -9% | [3]; at 3.7 µM -3% | [3]; at 11.0 µM 2% | [3]; at 33.0 µM 9% | [3]; at 100.0 µM 23% | [4]; at 1.2 µM -4% | [4]; at 3.7 µM -4% | [4]; at 11.0 µM -2% | [4]; at 33.0 µM 0% | [4]; at 100.0 µM 0% | [5]; at 1.2 µM 0% | [5]; at 3.7 µM 4% | [5]; at 11.0 µM 20% | [5]; at 33.0 µM 61% | [5]; at 50.0 µM 11.6% | [6]; at 1.2 µM -3% | [6]; at 3.7 µM 0% | [6]; at 11.0 µM 4% | [6]; at 33.0 µM 2% | [6]; at 50.0 µM 11.6% | [6]; at 100.0 µM 4% | [7]; at 1.2 µM -2% | [7]; at 3.7 µM -2% | [7]; at 11.0 µM 3% | [7]; at 33.0 µM 2% | [7]; at 100.0 µM 12% | [8]; at 50.0 µM 13.8% | [9]; at 1.2 µM -2% | [9]; at 3.7 µM -6% | [9]; at 11.0 µM -4% | [9]; at 33.0 µM -4% | [9]; at 100.0 µM -6% | [10]; at 50.0 µM 11.3% | [11]; at 1.2 µM -7% | [11]; at 3.7 µM -8% | [11]; at 11.0 µM 0% | [11]; at 33.0 µM -12% | [11]; at 50.0 µM 4.5% | [11]; at 100.0 µM -5% | [12]; at 1.2 µM -3% | [12]; at 3.7 µM -2% | [12]; at 11.0 µM -4% | [12]; at 33.0 µM -3% | [12]; at 100.0 µM 3% | [13]; at 1.2 µM -4% | [13]; at 3.7 µM -3% | [13]; at 11.0 µM -1% | [13]; at 33.0 µM 0% | [13]; at 100.0 µM 7% | [14]; at 1.2 µM -3% | [14]; at 3.7 µM -3% | [14]; at 11.0 µM 1% | [14]; at 33.0 µM 5% | [14]; at 100.0 µM 16% | [15]; at 50.0 µM 64.8% | [16]; at 1.2 µM -4% | [16]; at 3.7 µM -2% | [16]; at 11.0 µM -2% | [16]; at 33.0 µM 6% | [16]; at 100.0 µM 18%

CC1=CCC(C(C)(C)c2ccc(O)cc2)CC1 (stereo unspecified)
active: [1]; at 33.0 µM 96% | [1]; at 100.0 µM 97% | [2]; at 33.0 µM 97% | [2]; at 100.0 µM 98% | [3]; at 100.0 µM 78% | [4]; at 33.0 µM 97% | [4]; at 100.0 µM 97% | [5]; at 33.0 µM 96% | [5]; at 50.0 µM 91.8% | [5]; at 100.0 µM 97% | [6]; at 33.0 µM 93% | [6]; [18] 73% | [6]; at 50.0 µM 93.5% | [6]; at 100.0 µM 98% | [7]; at 33.0 µM 97% | [7]; at 100.0 µM 98% | [8]; [18] 97% | [9]; at 33.0 µM 97% | [9]; at 100.0 µM 97% | [10]; [18] 98% | [11]; at 33.0 µM 96% | [11]; [18] 97% | [11]; at 100.0 µM 97% | [12]; at 33.0 µM 93% | [12]; at 100.0 µM 97% | [13]; at 33.0 µM 96% | [13]; at 100.0 µM 98% | [14]; at 33.0 µM 96% | [14]; at 100.0 µM 97% | [15]; at 50.0 µM 91.8% | [16]; at 33.0 µM 96% | [16]; at 100.0 µM 97%
inactive: [1]; at 1.2 µM 4% | [1]; at 3.7 µM -12% | [1]; at 11.0 µM -11% | [2]; at 1.2 µM -16% | [2]; at 3.7 µM -18% | [2]; at 11.0 µM -39% | [3]; at 1.2 µM -10% | [3]; at 3.7 µM -4% | [3]; at 11.0 µM -25% | [3]; at 33.0 µM 27% | [4]; at 1.2 µM 35% | [4]; at 3.7 µM 10% | [4]; at 11.0 µM -23% | [5]; at 1.2 µM -6% | [5]; at 3.7 µM -8% | [5]; [17] 35% | [5]; at 11.0 µM -26% | [5]; [18] 65% | [6]; at 1.2 µM -20% | [6]; at 3.7 µM -19% | [6]; [17] 52% | [6]; at 11.0 µM -40% | [7]; at 1.2 µM -8% | [7]; at 3.7 µM -18% | [7]; at 11.0 µM -39% | [8]; [17] 7% | [9]; at 1.2 µM 15% | [9]; at 3.7 µM 19% | [9]; at 11.0 µM -17% | [10]; [17] 37% | [11]; at 1.2 µM 7% | [11]; at 3.7 µM 4% | [11]; [17] 39% | [11]; at 11.0 µM -4% | [12]; at 1.2 µM -41% | [12]; at 3.7 µM -24% | [12]; at 11.0 µM -44% | [13]; at 1.2 µM 10% | [13]; at 3.7 µM 9% | [13]; at 11.0 µM -10% | [14]; at 1.2 µM 2% | [14]; at 3.7 µM -17% | [14]; at 11.0 µM -28% | [15]; [17] 32% | [15]; [18] 63% | [16]; at 1.2 µM -6% | [16]; at 3.7 µM -7% | [16]; at 11.0 µM -5%
